# From article PMC7862700, “An all-to-all approach to the identification of sequence-specific readers for epigenetic DNA modifications on cytosine”
# Legend:
# Test in all cases: DAPPL (digital affinity profiling via proximity ligation, sequencing); 10 mM Tris-HCl pH 7.5, 50 mM NaCl, 1 mM DTT, 4% glycerol, room temperature, 30 min; GST-TFs on glutathione beads, 16-mer random dsDNA library, 0.1% formaldehyde crosslink after washing; high values mean tight binding
# Settings in all cases: protein: recombinant; tags: N-terminal GST; dsDNA, one strand shown
# [1] = target: T1, ELK4 (Homo sapiens, UniProt P28324-2 1-405)
# T1 sequence: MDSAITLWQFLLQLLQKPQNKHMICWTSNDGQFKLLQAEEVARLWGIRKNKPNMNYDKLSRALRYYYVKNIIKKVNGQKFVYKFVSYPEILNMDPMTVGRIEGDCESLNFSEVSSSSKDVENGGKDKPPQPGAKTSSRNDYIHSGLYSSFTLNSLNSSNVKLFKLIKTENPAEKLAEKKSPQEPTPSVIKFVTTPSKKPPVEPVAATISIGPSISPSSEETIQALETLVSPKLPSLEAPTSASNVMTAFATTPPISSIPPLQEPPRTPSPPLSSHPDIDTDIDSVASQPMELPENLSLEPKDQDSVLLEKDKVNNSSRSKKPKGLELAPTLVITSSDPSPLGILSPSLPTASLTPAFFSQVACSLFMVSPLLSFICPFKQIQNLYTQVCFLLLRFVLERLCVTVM
# Method in brief: (§1)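 Human transcription factors fused to GST were expressed in yeast, captured on glutathione beads, given DNA barcodes and pooled with a GST-only negative control. Pools were incubated with 200 nmole of a 16-mer random double-stranded DNA library in Tris/NaCl/DTT/glycerol buffer at room temperature for 30 min. They were then washed, crosslinked with 0.1% formaldehyde, proximity-ligated (BsaI/T4 ligase, 1 h, 37 °C), PCR-amplified and sequenced on an Illumina NextSeq500. Binding signal is each 6-mer's read frequency for a factor divided by its frequency for the GST control.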
# [2] = target: T2, ETV2 (Homo sapiens, UniProt O00321 1-342)
# T2 sequence: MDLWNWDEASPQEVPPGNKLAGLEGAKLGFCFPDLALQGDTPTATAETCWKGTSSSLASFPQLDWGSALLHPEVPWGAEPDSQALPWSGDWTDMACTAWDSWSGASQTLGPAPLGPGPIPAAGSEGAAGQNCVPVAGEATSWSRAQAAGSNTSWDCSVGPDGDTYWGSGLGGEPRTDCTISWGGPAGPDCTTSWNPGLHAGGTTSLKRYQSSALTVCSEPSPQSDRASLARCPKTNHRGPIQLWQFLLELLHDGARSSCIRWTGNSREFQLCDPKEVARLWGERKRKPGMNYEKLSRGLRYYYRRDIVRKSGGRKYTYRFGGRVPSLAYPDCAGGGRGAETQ
# Method in brief: as §1
# [3] = target: T3, ELF3 (Homo sapiens, UniProt P78545 1-371)
# T3 sequence: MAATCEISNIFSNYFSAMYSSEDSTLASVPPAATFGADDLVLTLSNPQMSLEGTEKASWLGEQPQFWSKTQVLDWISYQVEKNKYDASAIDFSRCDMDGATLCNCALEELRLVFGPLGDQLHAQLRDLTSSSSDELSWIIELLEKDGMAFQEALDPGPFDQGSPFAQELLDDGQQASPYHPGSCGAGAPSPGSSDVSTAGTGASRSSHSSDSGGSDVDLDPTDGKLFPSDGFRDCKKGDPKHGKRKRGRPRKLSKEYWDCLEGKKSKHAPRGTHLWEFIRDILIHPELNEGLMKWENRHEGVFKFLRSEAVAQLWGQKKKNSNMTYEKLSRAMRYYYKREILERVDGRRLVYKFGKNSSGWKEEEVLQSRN
# Method in brief: as §1
# [4] = target: ETV1 (Homo sapiens, UniProt P50549 1-477)
# Chain of ETV1 (P50549 whole entry): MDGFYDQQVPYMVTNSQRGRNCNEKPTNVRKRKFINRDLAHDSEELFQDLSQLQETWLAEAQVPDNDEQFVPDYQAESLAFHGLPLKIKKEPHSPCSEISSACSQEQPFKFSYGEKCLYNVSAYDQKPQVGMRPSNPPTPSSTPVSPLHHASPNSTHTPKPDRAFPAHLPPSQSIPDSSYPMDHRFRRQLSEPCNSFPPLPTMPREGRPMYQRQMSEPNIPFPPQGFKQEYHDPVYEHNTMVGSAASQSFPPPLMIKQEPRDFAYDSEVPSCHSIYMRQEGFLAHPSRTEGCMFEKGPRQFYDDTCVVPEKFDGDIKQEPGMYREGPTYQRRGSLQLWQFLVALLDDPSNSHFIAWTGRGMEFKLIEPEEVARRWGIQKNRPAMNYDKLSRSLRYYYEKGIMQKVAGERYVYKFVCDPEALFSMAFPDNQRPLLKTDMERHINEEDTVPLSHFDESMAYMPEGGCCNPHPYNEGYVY
# Method in brief: as §1
# [5] = target: T4, ERF (Homo sapiens, UniProt P50548 1-548)
# T4 sequence: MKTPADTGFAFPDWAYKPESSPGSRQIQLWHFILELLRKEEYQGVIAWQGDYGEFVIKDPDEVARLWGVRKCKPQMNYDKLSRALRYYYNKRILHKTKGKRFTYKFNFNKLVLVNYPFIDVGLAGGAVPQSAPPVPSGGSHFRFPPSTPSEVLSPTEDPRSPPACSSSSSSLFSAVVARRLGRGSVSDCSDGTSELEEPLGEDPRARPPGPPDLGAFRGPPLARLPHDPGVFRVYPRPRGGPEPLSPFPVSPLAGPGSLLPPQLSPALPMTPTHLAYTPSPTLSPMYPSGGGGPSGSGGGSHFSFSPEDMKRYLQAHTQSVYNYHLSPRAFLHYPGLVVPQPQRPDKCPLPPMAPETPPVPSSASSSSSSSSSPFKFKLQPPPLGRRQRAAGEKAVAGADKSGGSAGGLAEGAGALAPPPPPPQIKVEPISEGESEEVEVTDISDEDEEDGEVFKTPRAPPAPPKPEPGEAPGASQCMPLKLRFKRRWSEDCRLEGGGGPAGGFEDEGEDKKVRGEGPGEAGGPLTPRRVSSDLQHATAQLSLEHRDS
# Method in brief: as §1
# [6] = target: T5, ETV3L (Homo sapiens, UniProt Q6ZN32 1-361)
# T5 sequence: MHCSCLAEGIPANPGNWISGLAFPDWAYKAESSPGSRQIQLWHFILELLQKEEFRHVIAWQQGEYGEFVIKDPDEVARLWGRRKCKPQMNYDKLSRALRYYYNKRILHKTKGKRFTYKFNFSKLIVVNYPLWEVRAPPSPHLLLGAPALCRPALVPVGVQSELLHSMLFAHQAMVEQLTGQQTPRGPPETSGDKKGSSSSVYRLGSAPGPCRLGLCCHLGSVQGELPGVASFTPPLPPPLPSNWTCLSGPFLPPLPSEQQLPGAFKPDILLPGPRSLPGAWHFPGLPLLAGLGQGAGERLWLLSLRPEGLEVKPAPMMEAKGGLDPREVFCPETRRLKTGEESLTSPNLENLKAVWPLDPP
# Method in brief: as §1
# [7] = target: T6, ETS2 (Homo sapiens, UniProt P15036 1-469)
# T6 sequence: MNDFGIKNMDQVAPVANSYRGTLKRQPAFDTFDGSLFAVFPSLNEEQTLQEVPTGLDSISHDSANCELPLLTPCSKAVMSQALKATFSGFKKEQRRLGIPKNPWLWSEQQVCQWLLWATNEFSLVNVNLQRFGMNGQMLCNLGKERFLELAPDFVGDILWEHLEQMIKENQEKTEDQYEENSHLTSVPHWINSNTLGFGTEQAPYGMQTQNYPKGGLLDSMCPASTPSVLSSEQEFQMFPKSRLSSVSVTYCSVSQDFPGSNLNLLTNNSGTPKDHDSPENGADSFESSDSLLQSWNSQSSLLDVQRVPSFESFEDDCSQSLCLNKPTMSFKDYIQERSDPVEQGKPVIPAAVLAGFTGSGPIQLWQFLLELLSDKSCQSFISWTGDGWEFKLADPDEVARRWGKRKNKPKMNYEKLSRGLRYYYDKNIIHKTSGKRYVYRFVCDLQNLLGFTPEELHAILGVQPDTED
# Method in brief: as §1
# [8] = target: T7, ETV7 (Homo sapiens, UniProt Q9Y603 1-341)
# T7 sequence: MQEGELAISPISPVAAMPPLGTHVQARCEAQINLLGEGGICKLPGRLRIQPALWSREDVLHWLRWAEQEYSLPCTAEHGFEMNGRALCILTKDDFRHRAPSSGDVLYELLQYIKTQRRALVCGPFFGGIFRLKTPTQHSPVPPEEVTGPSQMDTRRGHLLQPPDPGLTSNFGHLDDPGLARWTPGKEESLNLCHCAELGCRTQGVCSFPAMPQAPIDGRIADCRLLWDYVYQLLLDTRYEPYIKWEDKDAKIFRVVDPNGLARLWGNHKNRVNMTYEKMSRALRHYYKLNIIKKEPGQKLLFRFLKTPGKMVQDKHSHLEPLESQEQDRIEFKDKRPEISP
# Method in brief: as §1
# [9] = target: T8, ETV3 (Homo sapiens, UniProt P41162-2 1-143)
# T8 sequence: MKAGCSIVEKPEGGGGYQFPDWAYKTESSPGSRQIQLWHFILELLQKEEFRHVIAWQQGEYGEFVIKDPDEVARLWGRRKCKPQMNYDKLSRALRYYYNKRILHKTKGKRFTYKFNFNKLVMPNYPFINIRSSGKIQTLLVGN
# Method in brief: as §1
# [10] = target: ETV6 (Homo sapiens, UniProt P41212 1-452)
# Chain of ETV6 (P41212 whole entry): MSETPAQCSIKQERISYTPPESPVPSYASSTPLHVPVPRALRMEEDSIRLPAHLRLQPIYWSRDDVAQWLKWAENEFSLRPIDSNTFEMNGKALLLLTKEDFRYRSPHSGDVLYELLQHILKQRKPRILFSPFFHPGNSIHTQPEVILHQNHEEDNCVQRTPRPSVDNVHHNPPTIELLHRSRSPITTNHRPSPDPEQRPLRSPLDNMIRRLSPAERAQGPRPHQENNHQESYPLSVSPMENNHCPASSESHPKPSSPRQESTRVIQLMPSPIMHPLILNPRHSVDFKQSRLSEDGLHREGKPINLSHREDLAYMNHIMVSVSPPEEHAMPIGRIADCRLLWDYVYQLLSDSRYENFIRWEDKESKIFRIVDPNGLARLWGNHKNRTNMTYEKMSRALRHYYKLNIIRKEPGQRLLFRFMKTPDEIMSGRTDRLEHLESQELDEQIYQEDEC
# Method in brief: as §1
sequence,measurement,setting,value
ACCCCT,binding signal,[1],"1.28 fold enrichment (6-mer frequency, TF over GST control)"
same,binding signal,[2],"1.17 fold enrichment (6-mer frequency, TF over GST control)"
same,binding signal,[3],"1.09 fold enrichment (6-mer frequency, TF over GST control)"
same,binding signal,[4],"1.21 fold enrichment (6-mer frequency, TF over GST control)"
same,binding signal,[5],"1.06 fold enrichment (6-mer frequency, TF over GST control)"
same,binding signal,[6],"1.05 fold enrichment (6-mer frequency, TF over GST control)"
same,binding signal,[7],"1.08 fold enrichment (6-mer frequency, TF over GST control)"
same,binding signal,[8],"1 fold enrichment (6-mer frequency, TF over GST control)"
same,binding signal,[9],"1.03 fold enrichment (6-mer frequency, TF over GST control)"
same,binding signal,[10],"1.16 fold enrichment (6-mer frequency, TF over GST control)"
